# Screening results deposited in PubChem by several laboratories.
# Only some compounds are listed: those with a hit (about 6.9% of all), similar ones and a draw of the others.
# SKKanGAS inh: SKKanGAS growth inhibition; AID 1662; actives 1.3% (n = 300,000); inhibition, % at 7.5 µM; S. pyogenes SKKanGAS, kanamycin growth, BacTiter-Glo, 6 h;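 active means mean replicate score, as percent of positive control median, at least 50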;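 further: strain carries kanamycin resistance gene driven by streptokinase promoter and grows in 40 µg/ml kanamycin; loss of luminescence reflects streptokinase promoter inhibition or plain growth inhibition; 0% = median of DMSO wells and 100% = positive control at its reference dose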
# Mdm2-MdmX inh: inhibitors of human Mdm2/MdmX interaction; actives 3% (n = 330,000); SaOS-2 split-luciferase Mdm2/MdmX complementation, luminescence; O15151+Q00987; inhibition, % at 8 µM;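 active means inhibition of at least 50% at 8 µM in the primary screen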
# Target sequence (O15151 whole entry, looked up): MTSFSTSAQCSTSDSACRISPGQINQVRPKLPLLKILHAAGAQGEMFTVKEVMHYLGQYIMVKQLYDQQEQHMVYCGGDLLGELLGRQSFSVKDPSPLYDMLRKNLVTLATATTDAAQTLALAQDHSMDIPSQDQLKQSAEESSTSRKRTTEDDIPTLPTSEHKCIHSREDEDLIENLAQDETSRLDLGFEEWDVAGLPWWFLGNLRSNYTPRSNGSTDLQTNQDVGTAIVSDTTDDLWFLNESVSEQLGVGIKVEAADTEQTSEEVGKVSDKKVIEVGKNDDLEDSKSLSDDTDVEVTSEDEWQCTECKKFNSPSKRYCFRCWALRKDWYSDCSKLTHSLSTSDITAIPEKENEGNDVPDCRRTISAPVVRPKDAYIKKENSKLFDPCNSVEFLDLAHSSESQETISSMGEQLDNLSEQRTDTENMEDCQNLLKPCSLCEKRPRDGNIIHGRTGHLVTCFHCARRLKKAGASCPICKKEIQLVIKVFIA
# Target sequence (Q00987 whole entry, looked up): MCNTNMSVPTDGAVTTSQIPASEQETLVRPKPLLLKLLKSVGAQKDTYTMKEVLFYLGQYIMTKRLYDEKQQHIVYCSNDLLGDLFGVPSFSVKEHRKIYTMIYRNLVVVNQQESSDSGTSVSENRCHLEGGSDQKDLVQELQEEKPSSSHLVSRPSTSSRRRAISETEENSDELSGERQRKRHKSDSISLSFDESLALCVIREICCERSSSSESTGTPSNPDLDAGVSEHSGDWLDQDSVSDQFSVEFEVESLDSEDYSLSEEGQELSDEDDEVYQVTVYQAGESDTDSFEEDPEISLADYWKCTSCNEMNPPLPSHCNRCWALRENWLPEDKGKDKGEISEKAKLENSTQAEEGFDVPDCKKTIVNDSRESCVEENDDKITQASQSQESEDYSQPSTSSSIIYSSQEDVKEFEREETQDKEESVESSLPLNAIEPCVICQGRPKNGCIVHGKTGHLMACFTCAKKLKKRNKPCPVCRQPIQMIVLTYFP
# CSC inhib: cancer stem cell inhibition | cancer stem cell-like cells viability, luminescence | inhibition, % at 7.5 µM | actives 1.1% (n = 300,000); in the data active means inhibition above about 75%; tested in HMLE shEcad cells
# NR3A LBD binder: modulators (binders) of human NR3A ligand-binding domain | Tm shift relative to glycine control, % at 25 µM | actives 2.5% (n = 340,000) | AID 1259313 | NR3A LBD differential scanning fluorimetry, Tm shift; 0% = protein alone, 100% = glycine-bound protein;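 active means melting temperature shift of at least 10% of the positive control shift, at one fixed dose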
# Beta apoptosis: blocks beta cell apoptosis. INS-1E cytokine-induced death, ATP luminescence, 48 h; percent of positive-control rescue, neutral wells zero. protection from apoptosis, % (concentration not given with the values). actives 0.8% (n = 300,000). AID 435005;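 active means Every replicate reaches about 75%, or at least half do and their mean reaches it too, limit read from the data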;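 further: 0% = cytokine-treated negative control wells and 100% = positive control rescue; higher means more ATP so stronger rescue from cytokine killing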
# MPTP inh: permeability transition pore inhibition. inhibition, % at 10 µM. isolated mouse mitochondria, Ca2+ swelling absorbance, 30 min. actives 1.4% (n = 360,000);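 active means inhibition of 50% or more, scaled per plate between neutral and stimulator controls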;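 further: 0% = DMSO wells given calcium and 100% = 1 mM EGTA wells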
# Mdm2-MdmX conf: human Mdm2/MdmX binding inhibition, confirmed; inhibition, % at 8 µM; actives 55% (n = 10,000); luminescent assay; shares compounds with Mdm2-MdmX inh; in the data active means inhibition above about 40%
# FLuc counter: counter-screen for Mdm2/MdmX inhibitors: full-length luciferase. shares compounds with Mdm2-MdmX inh. inhibition, % at 8 µM. actives 77% (n = 6,200). AID 504607. SaOS-2 full-length luciferase counterscreen, luminescence;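 active means mean inhibition at 8 µM reaching about 37%, which flags the compound as non-specific, limit read from the data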;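 further: p53-null SaOS-2 cells with luciferase driven by a doxycycline-inducible promoter; compound on cells about two nights before reading with doxycycline added after day one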
# Starred values were filed as active, the others as inactive; . = not tested or not shown.
SMILES,SKKanGAS inh,Mdm2-MdmX inh,CSC inhib,NR3A LBD binder,Beta apoptosis,MPTP inh,Mdm2-MdmX conf,others
CCOc1cc(C(=S)N2CCCC2)ccc1O,-1,16,6,-2,-2,0,.,
O=C(CCCc1ccccc1)c1ccc2c(c1)OCCO2,10,90*,0,-17,-5,-1,88*,FLuc counter=57*
CN1CCN(c2ccc([N+](=O)[O-])cc2C(=O)c2ccc(Cl)cc2)CC1,5,50*,-4,4,18,-2,61*,FLuc counter=57*
COC(=O)c1ccc(Cn2c(C)c(C(=O)NCc3cccc([N+](=O)[O-])c3)sc2=O)o1,.,.,.,.,.,0,.,
CCN=c1scc(-c2ccc(F)cc2)n1/N=C/c1ccccn1,0,-175,3,-3,7,4,.,
CCOC(=O)N1CCN(S(=O)(=O)c2ccc(C(=O)NNc3nc4cc(C)cc(C)c4s3)cc2)CC1,23,79*,103*,-1,84*,5,46*,FLuc counter=47*
CSc1cc(-c2ccc(Cl)cc2)n(Cc2ccccc2)c(=O)c1C#N,-11,98*,61,1,9,7,7,
Cc1ccc(-c2csc(NC(=O)c3cccc(S(=O)(=O)N4CCN(C)CC4)c3)n2)cc1,31,73*,20,-3,4,22,65*,FLuc counter=39*
CC(C)C[C@H](NC(=O)c1nc[nH]c1C(=O)N1CCN(C(=O)OC(C)(C)C)CC1)C(=O)OC(C)(C)C,0,91*,51,-1,-6,0,81*,FLuc counter=53*
O=C(CSc1nnc(CNC(=O)c2ccccc2)o1)NCc1ccccc1Cl,18,6,-6,-1,-5,-3,.,
Cc1c(C)n(CCN(C)C)c2ccc(C(=O)OCCN(C)C)cc12,6,.,38,0,10,0,.,
COc1ccc(-n2c(SCC(=O)NC3CC3)nc3ccccc3c2=O)cc1OC,.,11,.,0,-5,-2,.,
Cc1ccccc1-c1nc(CN2CCC(C(=O)NCCCN3CCCC(C)C3)CC2)c(C)o1 (centres undefined),-2,96*,3,-3,4,-1,70*,FLuc counter=43*
O=C(CN(CC1CCCO1)C(=O)CNS(=O)(=O)c1ccccc1)NCCc1ccccc1 (centres undefined),-6,-3,-9,-1,-1,-1,.,
CCOc1ccc(/C=N/NC(=O)COc2ccccc2-c2ccccc2)cc1,23,51*,78*,-5,3,3,44*,FLuc counter=52*
O=C1C=C(c2ccc(-c3ccccc3)cc2)C[C@@H](c2ccc(Cl)cc2)C1,.,0,2,1,-8,2,.,
Cn1c(SCC(=O)Nc2ccccc2)nc2ccccc2c1=O,-2,19,-1,-1,-1,1,.,
COc1nnc(-c2ccc(N3CCOCC3)c(NC(=O)C3CCCCC3)c2)c2ccccc12,-8,16,-7,-3,2,-3,.,
COc1cccc(CNC(=O)CCS(=O)(=O)c2cc3c(cc2C)NC(=O)CO3)c1,-3,5,7,-1,-3,-1,.,
COCCNC(=O)CN(c1ccc(C)cc1)S(=O)(=O)c1ccccc1,-7,7,.,-7,.,0,.,
CNC[C@@H](CC1CCCCC1)NC[C@H](CC(C)C)NCCc1cccc(C(F)(F)F)c1,88*,99*,111*,-9,112*,5,100*,FLuc counter=50*
COc1ccc(C(=O)Nn2c(SCC(=O)N3CCC(C)CC3)nc3ccccc3c2=O)cc1,14,59*,11,-2,16,5,48*,FLuc counter=142*
COc1ccc(S(=O)(=O)N2CCOCC2)cc1NC(=O)c1ccccc1C,-9,20,-8,-1,-1,0,.,
O=C(COc1cccc(NC(=O)c2ccccc2)c1)c1ccccc1,-19,-23,42,-36,4,-1,.,
CSCCC(NC(=O)c1ccccc1)C(=O)N1CCN(C(C)=O)CC1 (centres undefined),.,-6,.,-1,3,0,.,
OCCN1CCN(c2ncnc3ccc(Br)cc23)CC1,-3,51*,.,-2,.,-1,60*,FLuc counter=45*
COc1ccc(OC)c2c1cc(C(=O)N[C@@H](Cc1ccccc1)C(=O)O)n2C,-1,17,5,-1,-4,0,.,
